Data taken from publication PMC11006913.
Positions count from the first letter of the chain named.

Legend:
Assay in all cases: PBM; 200 nM protein, PBS
Settings in all cases: dsDNA, one strand shown
[1] = target: SHOX (Homo sapiens, UniProt O15266 103-189)
[2] = target: ALX4 (Homo sapiens, UniProt Q9H161 200-286)
[3] = target: T1, PAX4 (Homo sapiens, UniProt O43316 9-242, R200K)
T1 sequence: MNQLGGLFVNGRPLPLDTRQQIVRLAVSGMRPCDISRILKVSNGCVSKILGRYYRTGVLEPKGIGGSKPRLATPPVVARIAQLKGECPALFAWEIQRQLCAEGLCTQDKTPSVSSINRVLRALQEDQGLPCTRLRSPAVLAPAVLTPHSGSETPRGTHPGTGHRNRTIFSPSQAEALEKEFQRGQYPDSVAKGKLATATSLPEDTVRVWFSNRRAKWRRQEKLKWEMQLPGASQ

[4] = target: T2, PAX4 (Homo sapiens, UniProt O43316 9-242)
T2 sequence: T1 sequence with K192R

[5] = target: ALX4 (Homo sapiens, UniProt Q9H161 200-286, Q225E)
[6] = target: MSX2 (Homo sapiens, UniProt P35548 130-214, R199I)
[7] = target: ALX1 (Homo sapiens, UniProt Q15699 118-204, L144V)
[8] = target: ALX3 (Homo sapiens, UniProt O95076 139-225, N203Q)
[9] = target: T3, PAX4 (Homo sapiens, UniProt O43316 9-242, R200Q)
T3 sequence: T1 sequence with K192Q

[10] = target: SHOX (Homo sapiens, UniProt O15266 103-189, R173C)
[11] = target: ALX1 (Homo sapiens, UniProt Q15699 118-204, L144R)
[12] = target: T4, PAX4 (Homo sapiens, UniProt O43316 9-242, F177V)
T4 sequence: T1 sequence with F169V, K192R

[13] = target: MSX2 (Homo sapiens, UniProt P35548 130-214)
[14] = target: ALX3 (Homo sapiens, UniProt O95076 139-225)
[15] = target: T5, PAX4 (Homo sapiens, UniProt O43316 9-242, F177Y)
T5 sequence: T1 sequence with F169Y, K192R

[16] = target: PROP1 (Homo sapiens, UniProt O75360 56-141)
[17] = target: PROP1 (Homo sapiens, UniProt O75360 56-141, R99H)
[18] = target: ALX3 (Homo sapiens, UniProt O95076 139-225, L168Q)
[19] = target: ALX3 (Homo sapiens, UniProt O95076 139-225, L168V)
[20] = target: PROP1 (Homo sapiens, UniProt O75360 56-141, F88S)
[21] = target: MSX2 (Homo sapiens, UniProt P35548 130-214, F161Y)
[22] = target: T6, PAX4 (Homo sapiens, UniProt O43316 9-242, R227W)
T6 sequence: T1 sequence with K192R, R219W

[23] = target: ALX1 (Homo sapiens, UniProt Q15699 118-204)
[24] = target: ALX3 (Homo sapiens, UniProt O95076 139-225, N203S)
ALX3 (Homo sapiens, UniProt O95076 139-225, N203S), sequence (O95076 139-225 N203S): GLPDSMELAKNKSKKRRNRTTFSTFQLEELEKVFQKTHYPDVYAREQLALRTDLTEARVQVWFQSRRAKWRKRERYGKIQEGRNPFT

MSX2 (Homo sapiens, UniProt P35548 130-214), sequence (P35548 130-214): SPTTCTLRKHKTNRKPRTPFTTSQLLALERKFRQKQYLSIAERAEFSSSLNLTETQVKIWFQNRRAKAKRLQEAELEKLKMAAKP
SHOX (Homo sapiens, UniProt O15266 103-189, R173C), sequence (O15266 103-189 R173C): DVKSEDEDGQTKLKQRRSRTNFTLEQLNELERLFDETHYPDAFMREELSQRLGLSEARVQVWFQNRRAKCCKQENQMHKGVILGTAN
SHOX (Homo sapiens, UniProt O15266 103-189), sequence (O15266 103-189): as the sequence (O15266 103-189 R173C) above, with C71R counted along it
MSX2 (Homo sapiens, UniProt P35548 130-214, R199I), sequence (P35548 130-214 R199I): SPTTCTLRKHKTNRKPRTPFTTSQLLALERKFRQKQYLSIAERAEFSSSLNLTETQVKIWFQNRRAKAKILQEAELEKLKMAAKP
MSX2 (Homo sapiens, UniProt P35548 130-214, F161Y), sequence (P35548 130-214 F161Y): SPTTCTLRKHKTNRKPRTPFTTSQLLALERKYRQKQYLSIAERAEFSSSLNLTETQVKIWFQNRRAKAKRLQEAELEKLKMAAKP
PROP1 (Homo sapiens, UniProt O75360 56-141), sequence (O75360 56-141): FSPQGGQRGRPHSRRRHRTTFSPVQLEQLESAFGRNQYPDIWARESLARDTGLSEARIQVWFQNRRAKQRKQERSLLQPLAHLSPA
ALX3 (Homo sapiens, UniProt O95076 139-225, L168Q), sequence (O95076 139-225 L168Q): as the sequence (O95076 139-225 N203S) above, with L30Q, S65N counted along it
ALX1 (Homo sapiens, UniProt Q15699 118-204, L144R), sequence (Q15699 118-204 L144R): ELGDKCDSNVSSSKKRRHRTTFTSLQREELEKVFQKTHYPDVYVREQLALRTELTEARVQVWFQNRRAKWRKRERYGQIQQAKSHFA
ALX4 (Homo sapiens, UniProt Q9H161 200-286, Q225E), sequence (Q9H161 200-286 Q225E): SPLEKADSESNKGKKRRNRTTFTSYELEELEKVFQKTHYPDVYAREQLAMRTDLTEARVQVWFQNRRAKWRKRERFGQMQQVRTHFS
ALX3 (Homo sapiens, UniProt O95076 139-225), sequence (O95076 139-225): as the sequence (O95076 139-225 N203S) above, with S65N counted along it
ALX3 (Homo sapiens, UniProt O95076 139-225, L168V), sequence (O95076 139-225 L168V): as the sequence (O95076 139-225 N203S) above, with L30V, S65N counted along it
ALX1 (Homo sapiens, UniProt Q15699 118-204), sequence (Q15699 118-204): as the sequence (Q15699 118-204 L144R) above, with R27L counted along it
PROP1 (Homo sapiens, UniProt O75360 56-141, R99H), sequence (O75360 56-141 R99H): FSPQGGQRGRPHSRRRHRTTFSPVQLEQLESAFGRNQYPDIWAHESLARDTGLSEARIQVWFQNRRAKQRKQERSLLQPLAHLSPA
ALX1 (Homo sapiens, UniProt Q15699 118-204, L144V), sequence (Q15699 118-204 L144V): as the sequence (Q15699 118-204 L144R) above, with R27V counted along it
ALX4 (Homo sapiens, UniProt Q9H161 200-286), sequence (Q9H161 200-286): as the sequence (Q9H161 200-286 Q225E) above, with E26Q counted along it
PROP1 (Homo sapiens, UniProt O75360 56-141, F88S), sequence (O75360 56-141 F88S): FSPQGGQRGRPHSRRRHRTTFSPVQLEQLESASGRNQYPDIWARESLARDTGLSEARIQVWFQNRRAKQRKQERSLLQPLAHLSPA
ALX3 (Homo sapiens, UniProt O95076 139-225, N203Q), sequence (O95076 139-225 N203Q): as the sequence (O95076 139-225 N203S) above, with S65Q counted along it

CAAATTAG
binding signal [1]: 11.8 upbm affinity estimate (log intensity, higher = more binding, comparable within an allelic series) | binding signal [2]: 13.6 upbm affinity estimate (log intensity, higher = more binding, comparable within an allelic series) | binding signal [3]: 11.8 upbm affinity estimate (log intensity, higher = more binding, comparable within an allelic series) | binding signal [4]: 12.4 upbm affinity estimate (log intensity, higher = more binding, comparable within an allelic series) | binding signal [5]: 12.4 upbm affinity estimate (log intensity, higher = more binding, comparable within an allelic series) | binding signal [6]: 12.1 upbm affinity estimate (log intensity, higher = more binding, comparable within an allelic series) | binding signal [7]: 11.3 upbm affinity estimate (log intensity, higher = more binding, comparable within an allelic series) | binding signal [8]: 8.31 upbm affinity estimate (log intensity, higher = more binding, comparable within an allelic series) | binding signal [9]: 12.3 upbm affinity estimate (log intensity, higher = more binding, comparable within an allelic series) | binding signal [10]: 9.26 upbm affinity estimate (log intensity, higher = more binding, comparable within an allelic series) | binding signal [11]: 10.9 upbm affinity estimate (log intensity, higher = more binding, comparable within an allelic series) | binding signal [12]: 10.4 upbm affinity estimate (log intensity, higher = more binding, comparable within an allelic series) | binding signal [13]: 13.3 upbm affinity estimate (log intensity, higher = more binding, comparable within an allelic series) | binding signal [14]: 12.2 upbm affinity estimate (log intensity, higher = more binding, comparable within an allelic series) | binding signal [15]: 11 upbm affinity estimate (log intensity, higher = more binding, comparable within an allelic series) | binding signal [16]: 11.1 upbm affinity estimate (log intensity, higher = more binding, comparable within an allelic series) | binding signal [17]: 10.7 upbm affinity estimate (log intensity, higher = more binding, comparable within an allelic series) | binding signal [18]: 10.1 upbm affinity estimate (log intensity, higher = more binding, comparable within an allelic series) | binding signal [19]: 9.51 upbm affinity estimate (log intensity, higher = more binding, comparable within an allelic series) | binding signal [20]: 7.47 upbm affinity estimate (log intensity, higher = more binding, comparable within an allelic series) | binding signal [21]: 12.9 upbm affinity estimate (log intensity, higher = more binding, comparable within an allelic series) | binding signal [22]: 11 upbm affinity estimate (log intensity, higher = more binding, comparable within an allelic series) | binding signal [23]: 12.1 upbm affinity estimate (log intensity, higher = more binding, comparable within an allelic series) | binding signal [24]: 8.39 upbm affinity estimate (log intensity, higher = more binding, comparable within an allelic series)

AATTAGAG
binding signal [1]: 11.6 upbm affinity estimate (log intensity, higher = more binding, comparable within an allelic series) | binding signal [3]: 11.7 upbm affinity estimate (log intensity, higher = more binding, comparable within an allelic series) | binding signal [4]: 12.2 upbm affinity estimate (log intensity, higher = more binding, comparable within an allelic series) | binding signal [6]: 12.1 upbm affinity estimate (log intensity, higher = more binding, comparable within an allelic series) | binding signal [9]: 12 upbm affinity estimate (log intensity, higher = more binding, comparable within an allelic series) | binding signal [10]: 9.13 upbm affinity estimate (log intensity, higher = more binding, comparable within an allelic series) | binding signal [12]: 10.4 upbm affinity estimate (log intensity, higher = more binding, comparable within an allelic series) | binding signal [13]: 13.3 upbm affinity estimate (log intensity, higher = more binding, comparable within an allelic series) | binding signal [15]: 10.9 upbm affinity estimate (log intensity, higher = more binding, comparable within an allelic series) | binding signal [21]: 13.1 upbm affinity estimate (log intensity, higher = more binding, comparable within an allelic series) | binding signal [22]: 10.8 upbm affinity estimate (log intensity, higher = more binding, comparable within an allelic series)
